The source made the active and inactive calls. How the source made its calls: active means hit-call score of the fitted dose curve at least 0.9, where 1 is the maximum; inactive means score below 0.9.

Read-out in assay [1]: Tissue plasminogen activator (tPA), PLAT (gene 5327)
In words: BSK_BE3C_tPA: BioMAP Diversity Plus: BE3C Assay for Tissue plasminogen activator (tPA) Biomarker Activity (AID 2283041).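 On outcome: tPA level quantified by ELISA one day after compound addition.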 The note with it: primary human bronchial epithelial cells; actives raise or lower the signal. In a few lines: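 Human primary bronchial epithelial cells were dosed with chemical and tPA biomarker levels measured by ELISA 24 hours later. Activity was fitted bidirectionally against DMSO as negative control and baseline.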

Read-out in assay [2]: Interleukin-8 (IL8), CXCL8 (gene 3576)
In words: BSK_CASM3C_IL8: BioMAP Diversity Plus: CASM3C Assay for Interleukin-8 (IL8) Biomarker Activity (AID 2283042).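 Further: IL-8 protein level quantified by ELISA.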 The note with it: primary human coronary artery smooth muscle cells; actives raise or lower the signal.

Read-out in assay [3]: Human Leukocyte Antigen - DR isotype (HLADR), HLA-DRA (gene 3122)
In words: BSK_CASM3C_HLADR: BioMAP Diversity Plus: CASM3C Assay for Human Leukocyte Antigen - DR isotype (HLADR) Biomarker Activity (AID 2283043).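 Further: cell-surface HLA-DR protein level quantified by ELISA.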 Particulars: primary human coronary artery smooth muscle cells; actives raise or lower the signal.

Read-out in assay [4]: Macrophage colony-stimulating factor (MCSF), CSF1 (gene 1435)
In words: BSK_CASM3C_MCSF: BioMAP Diversity Plus: CASM3C Assay for Macrophage colony-stimulating factor (MCSF) Biomarker Activity (AID 2283044).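 Further: M-CSF protein amount quantified by ELISA after 24 h exposure.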 The note with it: primary human coronary artery smooth muscle cells; actives raise or lower the signal.

Read-out in assay [5]: Low-density lipoprotein receptor (LDLR), LDLR (gene 3949)
In words: BSK_CASM3C_LDLR: BioMAP Diversity Plus: CASM3C Assay for Low-density lipoprotein receptor (LDLR) Biomarker Activity (AID 2283045).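 Further: LDLR protein level on the cell surface quantified by ELISA.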 Particulars: primary human coronary artery smooth muscle cells; actives raise or lower the signal.

Read-out in assay [6]: Monocyte Chemoattractant Protein-1 (MCP1), CCL2 (gene 6347)
In words: BSK_CASM3C_MCP1: BioMAP Diversity Plus: CASM3C Assay for Monocyte Chemoattractant Protein-1 (MCP1) Biomarker Activity (AID 2283046).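 Further: MCP-1 level quantified by ELISA 24 h after dosing.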 Particulars: primary human coronary artery smooth muscle cells; actives raise or lower the signal.

A short description of assay [7]: BSK_CASM3C_Proliferation: Cell Proliferation Assessment in the BioMAP Diversity Plus: CASM3C Assay (AID 2283047).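 Further: sulforhodamine B total protein stain as relative cell number at 560 nm; sub-confluent cells exposed 48 h before staining; fitted both ways against DMSO so gain or loss of cell number.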 Particulars: primary human coronary artery smooth muscle cells.
Read-out in assay [8]: Monokine induced gamma interferon (MIG), CXCL9 (gene 4283)
In words: BSK_CASM3C_MIG: BioMAP Diversity Plus: CASM3C Assay for Monokine induced gamma interferon (MIG) Biomarker Activity (AID 2283048).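 Further: MIG protein level measured by ELISA.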 The note with it: primary human coronary artery smooth muscle cells; actives raise or lower the signal.

Read-out in assay [9]: serum amyloid A (SAA), SAA1 (gene 6288)
In words: BSK_CASM3C_SAA: BioMAP Diversity Plus: CASM3C Assay for serum amyloid A (SAA) Biomarker Activity (AID 2283049).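 Further: SAA protein level quantified by ELISA.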 Particulars: primary human coronary artery smooth muscle cells; actives raise or lower the signal.

Assay [10] is described as follows: BSK_CASM3C_SRB: Viability Assessment in the BioMAP Diversity Plus: CASM3C Assay (AID 2283050).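 Further: total protein by SRB staining as cytotoxicity measure in parallel cultures.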 The note with it: primary human coronary artery smooth muscle cells.
Read-out in assay [11]: Thrombomodulin, THBD (gene 7056)
In words: BSK_CASM3C_Thrombomodulin: BioMAP Diversity Plus: CASM3C Assay for Thrombomodulin Biomarker Activity (AID 2283051).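 Further: thrombomodulin protein level measured by ELISA 24 h after dosing.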 Particulars: primary human coronary artery smooth muscle cells; actives raise or lower the signal.

Read-out in assay [12]: Tissue Factor, F3 (gene 2152)
In words: BSK_CASM3C_TissueFactor: BioMAP Diversity Plus: CASM3C Assay for Tissue Factor Biomarker Activity (AID 2283052).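 Further: cell surface tissue factor protein level read by ELISA.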 Particulars: primary human coronary artery smooth muscle cells; actives raise or lower the signal.

Read-out in assay [13]: Interferon-gamma inducible Protein 10 (IP10), CXCL10 (gene 3627)
In words: BSK_hDFCGF_IP10: BioMAP Diversity Plus: hDFCGF Assay for Interferon-gamma inducible Protein 10 (IP10) Biomarker Activity (AID 2283053). The note with it: primary human foreskin fibroblasts; actives raise or lower the signal. In short, it runs like this: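 Human foreskin fibroblast primary cells (hDFCGF system) were dosed with chemical and assayed at 24 h; IP-10 measured by ELISA. Activity fitted bidirectionally relative to DMSO negative control as baseline.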

Read-out in assay [14]: Urokinase-type plasminogen activator receptor (uPAR), PLAUR (gene 5329)
In words: BSK_CASM3C_uPAR: BioMAP Diversity Plus: CASM3C Assay for Urokinase-type plasminogen activator receptor (uPAR) Biomarker Activity (AID 2283054).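 Further: cell-surface uPAR protein level quantified by ELISA.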 Particulars: primary human coronary artery smooth muscle cells; actives raise or lower the signal.

Read-out in assay [15]: Vascular cell adhesion molecule 1 (VCAM1), VCAM1 (gene 7412)
In words: BSK_CASM3C_VCAM1: BioMAP Diversity Plus: CASM3C Assay for Vascular cell adhesion molecule 1 (VCAM1) Biomarker Activity (AID 2283055).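 Further: VCAM-1 protein level quantified by ELISA on the cells.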 Particulars: primary human coronary artery smooth muscle cells; actives raise or lower the signal.

Read-out in assay [16]: Collagen III, COL3A1 (gene 1281)
In words: BSK_hDFCGF_CollagenIII: BioMAP Diversity Plus: hDFCGF Assay for Collagen III Biomarker Activity (AID 2283056). Particulars: primary human foreskin fibroblasts; actives raise or lower the signal. In a few lines: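 Response relative to DMSO, fitted in both directions, reflects ELISA-measured collagen III in human primary skin fibroblasts 24 h after compound addition.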

Read-out in assay [17]: Epidermal growth factor receptor (EGFR), EGFR (gene 1956)
In words: BSK_hDFCGF_EGFR: BioMAP Diversity Plus: hDFCGF Assay for Epidermal growth factor receptor (EGFR) Biomarker Activity (AID 2283057). Particulars: primary human foreskin fibroblasts; actives raise or lower the signal. In short, it runs like this: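 Primary human foreskin fibroblasts were exposed to compound for 24 h, after which cell-surface EGFR was quantified by ELISA. Activity was fitted bidirectionally against the DMSO negative control as baseline.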

Read-out in assay [18]: Interleukin-8 (IL8), CXCL8 (gene 3576)
In words: BSK_hDFCGF_IL8: BioMAP Diversity Plus: hDFCGF Assay for Interleukin-8 (IL8) Biomarker Activity (AID 2283058). Particulars: primary human foreskin fibroblasts; actives raise or lower the signal. In short, it runs like this:
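Fibroblast monolayers (human foreskin, hDFCGF) received test chemical for 24 h before ELISA detection of IL-8; either increases or decreases relative to DMSO count as activity.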

Assay [19] is described as follows: BSK_hDFCGF_Proliferation: Cell Proliferation Assessment in the BioMAP Diversity Plus: hDFCGF Assay (AID 2283059).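 Further: curves fitted for both rise and fall of signal versus DMSO baseline.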 Particulars: primary human foreskin fibroblasts. In short, it runs like this: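 Total protein read at 560 nm after 0.1% SRB staining of TCA-fixed human skin fibroblasts, […]. Activity is fitted in both directions relative to DMSO as baseline.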

Read-out in assay [20]: Macrophage colony-stimulating factor (MCSF), CSF1 (gene 1435)
In words: BSK_hDFCGF_MCSF: BioMAP Diversity Plus: hDFCGF Assay for Macrophage colony-stimulating factor (MCSF) Biomarker Activity (AID 2283060). Particulars: primary human foreskin fibroblasts; actives raise or lower the signal. In short, it runs like this: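 fibroblasts (human foreskin, primary), 24 h post-dose; M-CSF by ELISA; bidirectional fit, DMSO = baseline.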

As for `Cc1cccc(C)c1N`, the result in assay [1], in [2], in assay [3], in assay [4], in assay [5] and in assay [6] was inactive. For the same molecule, the result in [7], in [8], in assay [9], in assay [10], in assay [11] and in assay [12] was inactive. Further, the outcome in [13], in [14], in assay [15], in assay [16], in assay [17] and in [18] was inactive. Also, the outcome in assay [19] and in assay [20] was inactive.
A word on the AC50: it is the concentration giving half of the maximal activity seen. Consider `CC(c1ccc(O)cc1)(c1ccc(O)cc1)c1ccc(O)cc1`, for which the AC50 in assay [1] is 3.85 µM (active); in [3], 4.44 µM (active); in assay [4] it was 3.11 µM (active); in [6], 5.43 µM (active); in assay [7], 27.2 µM (active); in assay [8] it was 5.35 µM (active). In addition, the AC50 is 4.79 µM (active) in assay [10]; 25.6 µM (active) in assay [13]; 6.77 µM (active) in assay [14]; 5.31 µM (active) in [15]; 3.78 µM (active) in assay [16]; 36.6 µM (active) in assay [18]. Besides, the AC50 in assay [19] was 23.6 µM (active); in [20], 16.5 µM (active). Further, the result in assay [2], in assay [5], in assay [9], in assay [11], in [12] and in assay [17] was inactive.
In the case of `Clc1ccc(Cl)cc1`, the outcome in assay [1], in [2], in [3], in [4], in assay [5] and in [6] was inactive. Besides, the result in assay [7], in assay [8], in assay [9], in assay [10], in [11] and in assay [12] was inactive. The result in assay [13], in [14], in [15], in assay [16], in assay [17] and in assay [18] was inactive. For the same molecule, the outcome in assay [19] and in [20] was inactive.
With `CC(C)(c1ccccc1)c1ccc(O)cc1`, the AC50 was 29.3 µM (active) in assay [1]; 32.3 µM (active) in assay [3]; 30.5 µM (active) in assay [7]; 29.5 µM (active) in assay [10]; 20 µM (active) in assay [11]; 34.1 µM (active) in assay [13]. For the same molecule, the AC50 in assay [15] was 28.6 µM (active); in [16] it was 32.2 µM (active); in assay [18], 30.8 µM (active); in assay [19], 29.3 µM (active); in assay [20], 30.7 µM (active). Further, the result in assay [2], in assay [4], in assay [5], in [6], in assay [8] and in assay [9] was inactive. Moreover, the result in assay [12], in assay [14] and in [17] was inactive.
As for `CCCCCCOC(=O)c1ccccc1C(=O)OCCCCCC`, the outcome in assay [1], in [2], in assay [3], in assay [4], in assay [5] and in assay [6] was inactive. In addition, the result in [7], in assay [8], in assay [9], in [10], in assay [12] and in assay [13] was inactive. Besides, the result in assay [14], in [15], in assay [17] and in assay [18] was inactive. The AC50 was 17.5 µM (active) in assay [11], 7.56 µM (active) in assay [16] and 11.2 µM (active) in assay [19].

The values are drawn from PubChem BioAssay (EPA / NIEHS).
